Assay [1] addresses Thyrotropin receptor (Homo sapiens) (UniProt P16473). The assay is described as follows: qHTS assay to identify small molecule agonists of the thyroid stimulating hormone receptor (TSHR) signaling pathway (AID 1224843; calls by dose curve; also: nearly all actives have a fitted effect of over 45% in size). The essentials: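 HEK293/TSHR, 800 cells/well; cpd 30 min RT; add cAMP-d2 + anti-cAMP-cryptate, 1 h RT; fluorescence read on plate reader. 15-pt titration, n=3.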
(In general: qHTS replaces the single test concentration by a dilution series.)

A short description of assay [2]: qHTS assay to identify small molecule agonists of the hypoxia (HIF-1) signaling pathway - cell viability counter screen (AID 1224844; calls by dose curve; also: nearly all actives have a fitted effect of over 50% in size). The gist of the method: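 HRE-bla ME-180; 0.5% dFBS; cpd 17 h, 37C, 5% CO2; CellTiter-Glo lum., 30 min RT, post-FRET read, same wells.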
Assay [3] in a line: qHTS assay to identify small molecule agonists of the hypoxia (HIF-1) signaling pathway (AID 1224846; active = well fitted activation curve with a large enough effect in the signal ratio in the repeat runs, not every such curve was filed as active; the % refers to the signal ratio). The essentials:
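Reporter induction in HRE-bla ME-180 cells is taken as agonism: cells sit 5 hrs after plating, receive compounds or DMSO only, incubate 17 hrs at 37C under 5% CO2, and are loaded with CCF4-AM for beta-lactamase FRET measurement.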

The nature of assay [4]: qHTS assay to identify small molecule agonists of H2AX - cell viability counter screen (AID 1224847; calls by dose curve; also: top concentration of the series differs between compounds; nearly all actives have a fitted effect of over 30% in size). The essentials: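 Read-out: CellTiter-Glo luminescence, 30 min RT. Cells: wild-type CHO-K1, 1000/well, 10% FBS, plated overnight at 37C. Treatment: 15 concentrations, 3 hr, 37C, 0.76% DMSO.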
A short description of assay [5]: qHTS assay to identify small molecule antagonists of the estrogen related receptor (ERR) signaling pathway from Tox21 library (AID 1224848). Also: nearly all actives have a fitted effect of over 50% in size. The gist of the method:
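Compounds dissolved in DMSO are pin-transferred onto ERR reporter cells (2,000 per well) that have settled for 6 h at 37 C. Plates then incubate 18 h at 37 C before ONE-Glo luciferase reagent and a luminescence read 30 min later.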

A short description of assay [6]: qHTS assay to identify small molecule agonists of the estrogen related receptor (ERR) signaling pathway from Tox21 library (AID 1224849; calls by dose curve; also: nearly all actives have a fitted effect of over 15% in size). As to conditions: ERR reporter cell line, ONE-Glo luciferase, 18 h; at 92.4 µM (top of the series) unless noted. The essentials: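 Tox21 compounds tested for ERR agonism in an NTP reporter cell line: 18 h treatment at 37 C, then ONE-Glo luminescence.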

The nature of assay [7]: qHTS RealTime-Glo MT Cell Viability Assay in HepG2 cells - 24 hour (AID 1224867). Also: nearly all actives have a fitted effect of over 50% in size. The essentials: (§1)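 Real-time, nonlytic viability: 600 HepG2 cells/well mixed with NanoLuc enzyme plus prosubstrate; 5 h settle, compound (DMSO) added by pintool; luminescence monitored over 40 h at 37 C.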
Assay [8] in a line: qHTS RealTime-Glo MT Cell Viability Assay in HEK293 cells - 32 hour (AID 1224868). Also: nearly all actives have a fitted effect of over 50% in size. Also: potency is read from the fitted curve at half-maximal effect. The gist of the method:
(§2)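 Cells + reagent dispensed (600 cells/well, HEK293) → 5 h at 37 C/5% CO2 → 23 nL compound in DMSO pinned → 40 h at 37 C → luminescence read at 0, 8, 16, 24, 32, 40 h.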

A short description of assay [9]: A CellTox Green Cytotoxicity Assay to monitor cytotoxicity in HEK293 cells - 0 hour (AID 1224869). Also: nearly all actives have a fitted effect of over 50% in size. The essentials:
(§3)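 Tox21 screen in HEK293: membrane-impermeant cyanine dye fluoresces on binding dead-cell DNA; compound pinned 5 h post-seeding, plates held at 37 C, signal read repeatedly through 40 h.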

Assay [10] can be described thus: qHTS RealTime-Glo MT Cell Viability Assay in HepG2 cells - 40 hour (AID 1224870). Also: nearly all actives have a fitted effect of over 50% in size. The gist of the method: (§4)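 HepG2 cells (600/well) mixed with RealTime-Glo MT reagent, settled 5 h at 37 C/5% CO2 before compound addition. Nonlytic NanoLuc luminescence from viable-cell prosubstrate reduction read repeatedly during 40 h treatment at 37 C.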
Assay [11] can be described thus: A CellTox Green Cytotoxicity Assay to monitor cytotoxicity in HEK293 cells - 40 hour (AID 1224871). Also: nearly all actives have a fitted effect of over 45% in size. The essentials:
as §3

Assay [12] in a line: qHTS RealTime-Glo MT Cell Viability Assay in HEK293 cells - 16 hour (AID 1224872). Also: nearly all actives have a fitted effect of over 50% in size. Also: potency is read from the fitted curve at half-maximal effect. The gist of the method:
as §2

Assay [13] in a line: qHTS RealTime-Glo MT Cell Viability Assay in HepG2 cells - 8 hour (AID 1224873). Also: nearly all actives have a fitted effect of over 55% in size. The essentials:
as §4

The nature of assay [14]: qHTS RealTime-Glo MT Cell Viability Assay in HEK293 cells - 40 hour (AID 1224874). Also: nearly all actives have a fitted effect of over 50% in size. Also: potency is read from the fitted curve at half-maximal effect. As to conditions: RealTime-Glo luminescence; max response: active compounds read low. The essentials: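 HEK293 + NanoLuc + prosubstrate, 600 cells/well; 5 h, 37 C/5% CO2; compound 23 nL in DMSO by pintool; 37 C; luminescence read at 0, 8, 16, 24, 32 and 40 h time points.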
A short description of assay [15]: A CellTox Green Cytotoxicity Assay to monitor cytotoxicity in HEK293 cells - 24 hour (AID 1224875). Also: nearly all actives have a fitted effect of over 45% in size. The gist of the method:
as §3

Assay [16] can be described thus: A CellTox Green Cytotoxicity Assay to monitor cytotoxicity in HepG2 cells - 16 hour (AID 1224876). Also: nearly all actives have a fitted effect of over 45% in size. The essentials: (§5)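 Measurements at 0, 8, 16, 24, 32 and 40 h of treatment captured CellTox Green fluorescence in HepG2 cells that had been co-plated with reagent and preincubated 5 h at 37 C/5% CO2.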
Assay [17] is described as follows: qHTS RealTime-Glo MT Cell Viability Assay in HepG2 cells - 32 hour (AID 1224877). Also: nearly all actives have a fitted effect of over 55% in size. The gist of the method: as §1
Assay [18] can be described thus: A CellTox Green Cytotoxicity Assay to monitor cytotoxicity in HepG2 cells - 24 hour (AID 1224878). Also: nearly all actives have a fitted effect of over 45% in size. The gist of the method:
as §5

Assay [19] is described as follows: A CellTox Green Cytotoxicity Assay to monitor cytotoxicity in HepG2 cells - 40 hour (AID 1224879). Also: nearly all actives have a fitted effect of over 40% in size. The gist of the method: as §5
The nature of assay [20]: qHTS assay to identify small molecule agonists of H2AX (AID 1224845; active = well fitted activation curve with a large enough effect in the signal ratio in the repeat runs, not every such curve was filed as active; the % refers to the signal ratio). The essentials:
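Wild-type CHO-K1 cells, plated overnight, exposed 3hr at 37C to 15 concentrations (0.76% DMSO final). Lysed, then HTRF anti-pH2AX (S139) cryptate and anti-H2AX-d2 antibodies, 24 hr room temperature; 665/620 nm emission read.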

Consider 8 molecules from PubChem BioAssay (Tox21).

A number with no mark means an inactive call. Inconclusive results are not listed. The source made the active and inactive calls. Unless noted, calls follow the shape of the dose curve; as a rule, active = well fitted curve in the direction sought with a large enough effect in the repeat runs; inconclusive = weak or mixed curves; inactive = no such curve, though single readings can be large; an effect the other way counts as inactive or inconclusive.
% is scaled to controls: 0 for no effect and ±100 for the full control effect.

Thyrotropin receptor (Homo sapiens), sequence (P16473 whole entry, looked up): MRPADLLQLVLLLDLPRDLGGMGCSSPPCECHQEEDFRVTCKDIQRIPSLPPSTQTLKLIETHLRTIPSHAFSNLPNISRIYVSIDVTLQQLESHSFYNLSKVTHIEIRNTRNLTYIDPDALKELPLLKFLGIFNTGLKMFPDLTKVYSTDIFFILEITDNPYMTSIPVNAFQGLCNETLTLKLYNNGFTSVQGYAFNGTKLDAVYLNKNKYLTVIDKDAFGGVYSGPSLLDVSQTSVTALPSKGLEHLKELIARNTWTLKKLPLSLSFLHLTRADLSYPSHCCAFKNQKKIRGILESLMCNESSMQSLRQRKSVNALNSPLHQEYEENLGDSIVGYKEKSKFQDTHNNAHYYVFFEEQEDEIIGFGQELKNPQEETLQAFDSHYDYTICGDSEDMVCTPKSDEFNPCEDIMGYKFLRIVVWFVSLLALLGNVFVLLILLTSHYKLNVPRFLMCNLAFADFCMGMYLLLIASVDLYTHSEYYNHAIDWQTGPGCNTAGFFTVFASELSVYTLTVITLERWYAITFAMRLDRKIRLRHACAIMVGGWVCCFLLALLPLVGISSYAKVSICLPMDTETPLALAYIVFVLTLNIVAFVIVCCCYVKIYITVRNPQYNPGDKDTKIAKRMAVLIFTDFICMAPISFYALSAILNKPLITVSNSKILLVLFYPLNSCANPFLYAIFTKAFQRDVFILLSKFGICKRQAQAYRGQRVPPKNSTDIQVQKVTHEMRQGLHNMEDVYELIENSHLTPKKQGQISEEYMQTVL

Consider `CCCCCO`, for which the Potency entry in assay [1], in [2], in [4], in assay [5], in assay [8] and in assay [9] was “inactive” in each case. Also, the Potency result in [10], in assay [11], in assay [12], in assay [15], in assay [16] and in [17] was “inactive” in each case. Also, the Potency result in assay [18] and in assay [19] was “inactive” throughout. Also, the molecule was classed as inactive in assay [3], in assay [7] and in assay [13]. The activity change, positive = activation in [6] was -0.565%. For the same molecule, the max response in [14] is 1.46%.
Turning to `O=C(Nc1ccc2c(c1)Cc1ccccc1-2)C(F)(F)F`, the Potency result in assay [1], in assay [2], in [20], in assay [9], in assay [10] and in assay [15] was “inactive” each time. Besides, the Potency entry in [16], in assay [17], in assay [18] and in assay [19] was “inactive” in each case. The molecule was classed as inactive in assay [3], in assay [7] and in [13].
For the molecule `CC(C(=O)O)c1ccc(/C=C2\CCCCC2=O)cc1` (stereo unspecified), the Potency entry in assay [1], in [2], in assay [4], in [8], in assay [9] and in assay [10] was “inactive” throughout. The Potency entry in assay [12], in [15], in assay [16], in [17], in [18] and in [19] was “inactive” in each case. Besides, the molecule was called inactive in assay [3], in [7] and in assay [13]. The max response in assay [14] is 21%.
With `Cc1c(Nc2ncccc2C(=O)O)cccc1C(F)(F)F`, the Potency entry in [1], in assay [2], in assay [20], in assay [4], in [8] and in [9] was “inactive” throughout. Moreover, the Potency result in assay [10], in assay [11], in assay [12], in assay [15], in assay [16] and in [17] was “inactive” throughout. For the same molecule, the Potency result in assay [19] is “inactive”. Moreover, the call in assay [13] was inactive. In addition, the max response in assay [14] was 0.365%.
Consider `Clc1ccccc1-c1nc(-c2ccncc2)no1`, for which the Potency result in [1], in [2], in [20], in assay [10], in assay [11] and in [15] was “inactive” in each case. The Potency entry in assay [16], in assay [17] and in [18] was “inactive” throughout. In addition, in assay [13], the outcome was inactive.
In the case of `COc1cc(CNC(=O)CCCC/C=C/C(C)C)ccc1O`, the Potency result in assay [1], in assay [2], in assay [20], in assay [9], in assay [10] and in assay [11] was “inactive” each time. Moreover, the Potency result in assay [15], in assay [16], in [17], in assay [18] and in [19] was “inactive” each time. Besides, the molecule was classed as inactive in assay [7] and in assay [13]. Moreover, the Potency is 7.56 µM (active) in assay [8], 4.25 µM (active) in [12] and 8.48 µM (active) in assay [14].
For `CC(COc1ccccc1)NC(C)C(O)c1ccc(O)cc1` (stereo unspecified), the Potency entry in assay [1], in [2], in assay [4], in assay [5], in assay [8] and in [9] was “inactive” each time. The Potency result in assay [10], in assay [11], in [12], in assay [15], in assay [16] and in [17] was “inactive” throughout. The Potency result in assay [19] is “inactive”. For the same molecule, the molecule was classed as inactive in [3], in assay [7] and in [13]. Further, in [6], the activity change, positive = activation is 0.415% [at 42.5 µM]. Besides, the max response in [14] was -6.13%.
Turning to `CC(O)C(C)O` (stereo unspecified), the Potency entry in [1], in assay [2], in [20], in assay [8], in assay [10] and in [12] was “inactive” in each case. The Potency result in assay [15], in assay [16], in assay [17], in assay [18] and in [19] was “inactive” throughout. Moreover, the result in assay [3] and in assay [13] was inactive. For the same molecule, in assay [14], the max response is 12.1%.
